Our source for the cytotoxicity call values is the antibiotic and cytotoxicity screens of Wong et al. (2023).

The structures appear in SMILES notation. About 1,500 (3.8%) of roughly 39,000 compounds were called active. The entries come from a sample that favours actives as a whole.

The test deals with HSkMC (human skeletal muscle cells). In words: cytotoxicity call (relative viability < 0.9). The following applies: 10 µM.
For `Cn1cnc(CCNC(=O)C[C@@H]2CC[C@@H]3[C@H](COC[C@@H](O)CN3C(=O)C3CC3)O2)c1`, the cytotoxicity call was “inactive”.

Consider `C[C@H](CO)N1C[C@H](C)[C@@H](CN(C)C(=O)Nc2cccc3ccccc23)OCCCC[C@H](C)Oc2ccc(NC(=O)Nc3cccc4ccccc34)cc2C1=O`, for which the cytotoxicity call is “inactive”.

For `CCCCc1nc(-c2ccc(OCCCN(CC)CC)cc2)cn1-c1ccc(Oc2ccc(Cl)cc2)cc1`, the cytotoxicity call is “active”.

Regarding `C[C@@H]1CN([C@@H](C)CO)C(=O)Cc2cc(NC(=O)Nc3ccc(F)cc3)ccc2O[C@@H]1CN(C)Cc1ccc(C(F)(F)F)cc1`, the cytotoxicity call is “active”.

As for `Oc1ccc(Cl)c2cccnc12` [listing 2 of 2 here], the cytotoxicity call is “inactive”.

With `C[C@H]1CN([C@@H](C)CO)S(=O)(=O)c2ccc(C#CC3CC3)cc2O[C@H]1CN(C)C(=O)c1cccc(F)c1`, the cytotoxicity call was “inactive”.

For the molecule `C[C@@H]1CN([C@H](C)CO)C(=O)c2cccc(NS(=O)(=O)c3ccc(Cl)cc3)c2O[C@H]1CN(C)Cc1ccc(-c2ccccc2)cc1`, the cytotoxicity call was “inactive”.

Regarding `C[C@@H]1CN([C@H](C)CO)C(=O)Cc2cc(NC(=O)Nc3cccc4ccccc34)ccc2O[C@@H]1CN(C)S(=O)(=O)c1cccs1`, the cytotoxicity call was “inactive”.

Take `Oc1ccc(Cl)c2cccnc12` [listing 1 of 2 here]: the cytotoxicity call was “active”.

Consider `CC(C)NC(=O)Nc1ccc2c(c1)C(=O)N([C@@H](C)CO)C[C@@H](C)[C@H](CN(C)S(=O)(=O)c1cn(C)cn1)OCCCC[C@@H](C)O2`, for which the cytotoxicity call is “inactive”.

In the case of `C[C@H](CO)N1C[C@H](C)[C@H](CN(C)S(=O)(=O)c2ccc(F)cc2)Oc2cc(C#Cc3ccncc3)ccc2S1(=O)=O`, the cytotoxicity call is “inactive”.

As for `C[C@H](CO)N1C[C@H](C)[C@@H](CN(C)C(=O)Nc2ccc(F)cc2)Oc2ccc(NC(=O)Cn3cnnn3)cc2C1=O`, the cytotoxicity call was “inactive”.

Regarding `O=C1c2ccncc2C(=O)N1CO`, the cytotoxicity call is “inactive”.

In the case of `COc1ccc(NC(=O)Nc2cccc3c2O[C@@H](CN(C)CC2CCCCC2)[C@H](C)CN([C@@H](C)CO)C3=O)cc1`, the cytotoxicity call is “inactive”.

Regarding `C[C@H]1CN([C@@H](C)CO)C(=O)Cc2cc(NS(=O)(=O)c3cccs3)ccc2O[C@H]1CN(C)S(=O)(=O)c1cccs1`, the cytotoxicity call is “inactive”.

In the case of `O=C(O)c1cc(O)c(O)c(O)c1` [listing 1 of 2 here], the cytotoxicity call was “inactive”.

Consider `C[C@@H]1CN([C@@H](C)CO)C(=O)c2cccc(NC(=O)Nc3ccc(C(F)(F)F)cc3)c2O[C@H]1CN(C)Cc1ccc2c(c1)OCO2`, for which the cytotoxicity call is “active”.

Consider `COc1ccc(NC(=O)Nc2ccc3c(c2)CC(=O)N([C@H](C)CO)C[C@H](C)[C@@H](CN(C)Cc2ccc(Cl)c(Cl)c2)O3)cc1`, for which the cytotoxicity call is “inactive”.

`C=CCC[C@H](Cc1ccc(F)cc1)C(=O)O[C@H](CNC(=O)[C@@H](CC=C)CC(=O)N(CCO)Cc1ccccc1)c1ccccc1`: the cytotoxicity call was “inactive”.

As to `C[C@H](CO)N1C[C@H](C)[C@@H](CN(C)Cc2ccc(C(F)(F)F)cc2)Oc2ccc(NC(=O)CCC(F)(F)F)cc2C1=O`, the cytotoxicity call was “inactive”.

For the molecule `CO[C@H](CN(C)C(=O)c1ccc2c(c1)OCO2)[C@H](C)CN([C@H](C)CO)S(=O)(=O)c1ccc(C)cc1`, the cytotoxicity call was “inactive”.

On to `C[C@@H]1CN([C@H](C)CO)C(=O)c2cc(NS(C)(=O)=O)ccc2O[C@@H](C)CCCCO[C@H]1CN(C)S(=O)(=O)c1cccs1`, for which the cytotoxicity call is “inactive”.

As for `CC(C)CC#Cc1cnc2c(c1)C(=O)N([C@@H](C)CO)C[C@@H](C)[C@H](CN(C)S(=O)(=O)c1cn(C)cn1)O2`, the cytotoxicity call was “inactive”.

For `C[C@@H]1CCCCO[C@H](CN(C)CC2CCCCC2)[C@@H](C)CN([C@H](C)CO)C(=O)c2cc(NC(=O)Nc3ccccc3)ccc2O1`, the cytotoxicity call is “inactive”.

Regarding `Cc1ccc(S(=O)(=O)N(C)C[C@H]2OCCCC[C@@H](C)Oc3ccc(NC(=O)Nc4ccc(F)cc4)cc3C(=O)N([C@@H](C)CO)C[C@H]2C)cc1`, the cytotoxicity call was “inactive”.

For `COc1ccc(NC(=O)N2CCCCN3[C@H](COCCN(C)C)[C@H](c4ccc(C#Cc5ccccc5)cc4)[C@@H]3C2)cc1`, the cytotoxicity call is “active”.

As for `Cc1nn(C)c(COc2ccc(N3CCN(S(=O)(=O)N(C)C)CC3)cc2)c1-c1cccc2c(CCCOc3cccc4ccccc34)c(C(=O)O)n(CCN3CCNCC3)c12`, the cytotoxicity call is “inactive”.

Regarding `CC(C)(N)C(=O)N[C@H](COCc1ccccc1)C(=O)N1CCC2(CC1)CN(S(C)(=O)=O)c1ccccc12`, the cytotoxicity call is “active”.

In the case of `CC(C)NC(=O)Nc1ccc2c(c1)C(=O)N([C@@H](C)CO)C[C@@H](C)[C@H](CN(C)S(=O)(=O)c1cn(C)cn1)OCCCC[C@H](C)O2`, the cytotoxicity call was “inactive”.

On to `C[C@H]1CN([C@@H](C)CO)C(=O)c2cc(NS(=O)(=O)c3ccc(F)cc3)ccc2O[C@@H]1CN(C)Cc1ccc(Oc2ccccc2)cc1`, for which the cytotoxicity call was “inactive”.

As to `Cc1cc(Cl)cc2sc(N(Cc3ccccn3)C(=O)c3ccc(S(=O)(=O)N4CCCC4)cc3)nc12`, the cytotoxicity call was “inactive”.

With `C[C@H]1CN([C@@H](C)CO)C(=O)Cc2cc(NC(=O)Cc3cn(C)c4ccccc34)ccc2O[C@H]1CN(C)Cc1ccc(Oc2ccccc2)cc1`, the cytotoxicity call is “active”.

Regarding `C[C@@H]1CN([C@H](C)CO)C(=O)Cc2cc(NC(=O)NC3CCCCC3)ccc2O[C@@H]1CN(C)Cc1ccc(Cl)c(Cl)c1`, the cytotoxicity call was “active”.

As to `COc1ccc(NC(=O)Nc2ccc3c(c2)C(=O)N([C@@H](C)CO)C[C@H](C)[C@H](CN(C)C(=O)Nc2cccc4ccccc24)O3)cc1`, the cytotoxicity call was “inactive”.

Regarding `COc1ccc(S(=O)(=O)N(C)C[C@H]2Oc3ccc(NC(=O)C4CC4)cc3CC(=O)N([C@H](C)CO)C[C@@H]2C)cc1`, the cytotoxicity call was “inactive”.

As to `C[C@H]1CN([C@@H](C)CO)C(=O)c2cc(NC(=O)Cn3cnnn3)ccc2O[C@@H]1CN(C)Cc1ccc(-c2ccccc2)cc1`, the cytotoxicity call was “inactive”.

As to `CC(C)NC(=O)Nc1ccc2c(c1)CC(=O)N([C@@H](C)CO)C[C@@H](C)[C@@H](CN(C)S(=O)(=O)c1ccc(Cl)cc1)O2`, the cytotoxicity call was “inactive”.

As for `COc1ccc(S(=O)(=O)N(C)C[C@@H]2Oc3c(NC(=O)c4ccncc4)cccc3C(=O)N([C@H](C)CO)C[C@@H]2C)cc1`, the cytotoxicity call is “inactive”.

In the case of `C[C@H]1CN([C@@H](C)CO)C(=O)Cc2cc(NC(=O)c3ccncc3)ccc2O[C@H]1CN(C)C(=O)NC1CCCCC1`, the cytotoxicity call was “inactive”.

In the case of `Cc1ccc(S(=O)(=O)Nc2ccc3c(c2)CC(=O)N([C@@H](C)CO)C[C@H](C)[C@@H](CN(C)Cc2ccc(-c4ccccc4)cc2)O3)cc1`, the cytotoxicity call was “active”.

As to `C[C@@H]1CN([C@@H](C)CO)S(=O)(=O)c2ccc(C#CC3CC3)cc2O[C@H]1CN(C)Cc1ccc(F)cc1`, the cytotoxicity call is “inactive”.

Take `C[C@@H]1CN([C@H](C)CO)C(=O)Cc2cc(NC(=O)Nc3ccc(F)cc3)ccc2O[C@H]1CN(C)Cc1ccc(Cl)c(Cl)c1`: the cytotoxicity call was “active”.

`COc1ccc2c3c([nH]c2c1)[C@@H](CO)N(CC1CCOCC1)C[C@]13CCN(CC1)C(=O)C1CCOCC1`: the cytotoxicity call was “inactive”.

Regarding `C=CCOC(=O)[C@@H]1[C@H]2C(=O)O[C@H](c3ccccc3)[C@H](c3ccccc3)N2[C@H](c2ccc(OCCOC(=O)[C@H]3C[C@H]4C(=O)N[C@@H](CCCCN(C)C)C(=O)N4[C@H]3c3cccc(OCCO)c3)cc2)[C@@]12C(=O)Nc1ccc(I)cc12`, the cytotoxicity call was “inactive”.

In the case of `C[C@@H]1CN([C@@H](C)CO)C(=O)c2cccc(NC(=O)c3cnccn3)c2O[C@@H]1CN(C)CC1CCCCC1`, the cytotoxicity call was “inactive”.

For `Cc1ccc(S[C@]2(C(=O)O)CC(=O)N(Cc3ccccc3C(F)(F)F)[C@@H]2c2ccc(CO)cc2)cc1`, the cytotoxicity call is “inactive”.

Consider `C[C@@H]1CN([C@H](C)CO)C(=O)c2cc(NC(=O)Nc3cccc4ccccc34)ccc2O[C@@H](C)CCCCO[C@@H]1CN(C)CC1CCCCC1`, for which the cytotoxicity call is “active”.

`C[C@@H]1CN([C@H](C)CO)C(=O)c2c(c3ccccc3n2C)-c2ccccc2CO[C@@H]1CN(C)C(=O)Nc1ccc(-c2ccccc2)cc1`: the cytotoxicity call is “inactive”.

`C[C@H](CCC(=O)NCC(=O)NCCS(=O)(=O)O)[C@H]1CC[C@H]2[C@@H]3[C@H](O)C[C@@H]4C[C@H](O)CC[C@]4(C)[C@H]3C[C@H](O)[C@]12C`: the cytotoxicity call was “inactive”.

With `COc1cccc2c1C(=O)c1c(O)c3c(c(O)c1C2=O)CC(O)(C(=O)CO)CC3OC1CC(N)C(O)C(C)O1` (stereo not given) [listing 2 of 2 here], the cytotoxicity call was “inactive”.

With `C[C@@H]1CCCCO[C@H](CN(C)CC2CC2)[C@H](C)CN([C@H](C)CO)C(=O)c2cc(NC(=O)Nc3ccc(C(F)(F)F)cc3)ccc2O1`, the cytotoxicity call was “active”.

With `COc1cccc2c1C(=O)c1c(O)c3c(c(O)c1C2=O)CC(O)(C(=O)CO)CC3OC1CC(N)C(O)C(C)O1` (stereo not given) [listing 1 of 2 here], the cytotoxicity call is “active”.

For the molecule `C[C@@H]1CCCCO[C@@H](CN(C)Cc2ccc(C(=O)O)cc2)[C@@H](C)CN([C@@H](C)CO)C(=O)c2cc(NC(=O)Nc3cccc4ccccc34)ccc2O1`, the cytotoxicity call was “inactive”.

For `C[C@@H]1CCCCO[C@@H](CN(C)C(=O)c2ccccc2)[C@@H](C)CN([C@H](C)CO)C(=O)c2cc(NC(=O)Cc3ccccc3)ccc2O1`, the cytotoxicity call was “inactive”.

In the case of `O=C(O)CCNC(=O)c1cncc(O)c1`, the cytotoxicity call is “inactive”.

`C[C@H](CO)N1C[C@H](C)[C@@H](CN(C)Cc2ccc(-c3ccccc3)cc2)Oc2ccc(NS(=O)(=O)c3ccc(Cl)cc3)cc2CC1=O`: the cytotoxicity call was “inactive”.

For `O=C(O)c1cc(O)c(O)c(O)c1` [listing 2 of 2 here], the cytotoxicity call is “active”.

On to `C[C@@H]1CN([C@@H](C)CO)C(=O)c2cc(NC(=O)Nc3ccc(C(F)(F)F)cc3)ccc2O[C@@H](C)CCCCO[C@H]1CN(C)C(=O)c1ccccc1`, for which the cytotoxicity call was “inactive”.

Turning to `C[C@H](CO)N1C[C@H](C)[C@@H](CN(C)Cc2ccncc2)OCCCC[C@H](C)Oc2ccc(NC(=O)CCC(F)(F)F)cc2C1=O`, the cytotoxicity call was “inactive”.

Turning to `COCC(=O)Nc1ccc2c(c1)C(=O)N(C)C[C@H](OC)[C@@H](C)CN(Cc1ccccc1OC)[C@H](C)CO2`, the cytotoxicity call was “inactive”.

With `COc1ccc2c3c([nH]c2c1)[C@H](CO)N(C[C@]13CCN(CC1)C(=O)Nc1ccc(cc1)F)C(=O)c1ccc(cc1)F`, the cytotoxicity call is “inactive”.

In the case of `COc1ccc(NC(=O)Nc2ccc3c(c2)CC(=O)N([C@@H](C)CO)C[C@H](C)[C@@H](CN(C)Cc2ccc(Cl)c(Cl)c2)O3)cc1`, the cytotoxicity call is “inactive”.

Regarding `CC(C)CC(=O)Nc1cncc(-c2ccc3[nH]nc(-c4nc5cncc(-c6cccc(F)c6)c5[nH]4)c3c2)c1`, the cytotoxicity call was “active”.

As to `C[C@H](CO)N1C[C@H](C)[C@@H](CN(C)C(=O)Nc2cccc3ccccc23)Oc2ccc(NS(=O)(=O)c3ccc(F)cc3)cc2CC1=O`, the cytotoxicity call was “inactive”.

For `C[C@H]1CN([C@@H](C)CO)C(=O)c2cc(NC(=O)Cn3cnnn3)ccc2O[C@@H]1CN(C)C(=O)NC1CCCCC1`, the cytotoxicity call is “inactive”.
